According to ChEMBL document CHEMBL1961873, “Compounds: GSK PKIS; Assays: Nanosyn kinase panel” (2012):
Values joined by “and” are separate entries in the source; they are usually repeats but may differ in a detail not shown here. Identical values can stand only once.

Columns and labels:
[1] = target: Leukocyte tyrosine kinase receptor (Homo sapiens) (UniProt P29376); details: at 1 µM;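 further: each value is the mean inhibition of LTK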
[2] = target: Tyrosine-protein kinase Lyn (Homo sapiens) (UniProt P07948); details: at 0.1 µM
[3] = target: Tyrosine-protein kinase Lyn (Homo sapiens) (UniProt P07948); details: at 1 µM
[4] = target: Tyrosine-protein kinase Lyn (Homo sapiens) (UniProt P07948); details: at 0.1 µM; remark: listed apart in the source
[5] = target: Tyrosine-protein kinase Lyn (Homo sapiens) (UniProt P07948); details: at 1 µM; remark: listed apart in the source
[6] = target: T1, Tyrosine-protein kinase Mer (Homo sapiens) (UniProt Q12866); details: at 0.1 µM
T1 sequence (whole entry): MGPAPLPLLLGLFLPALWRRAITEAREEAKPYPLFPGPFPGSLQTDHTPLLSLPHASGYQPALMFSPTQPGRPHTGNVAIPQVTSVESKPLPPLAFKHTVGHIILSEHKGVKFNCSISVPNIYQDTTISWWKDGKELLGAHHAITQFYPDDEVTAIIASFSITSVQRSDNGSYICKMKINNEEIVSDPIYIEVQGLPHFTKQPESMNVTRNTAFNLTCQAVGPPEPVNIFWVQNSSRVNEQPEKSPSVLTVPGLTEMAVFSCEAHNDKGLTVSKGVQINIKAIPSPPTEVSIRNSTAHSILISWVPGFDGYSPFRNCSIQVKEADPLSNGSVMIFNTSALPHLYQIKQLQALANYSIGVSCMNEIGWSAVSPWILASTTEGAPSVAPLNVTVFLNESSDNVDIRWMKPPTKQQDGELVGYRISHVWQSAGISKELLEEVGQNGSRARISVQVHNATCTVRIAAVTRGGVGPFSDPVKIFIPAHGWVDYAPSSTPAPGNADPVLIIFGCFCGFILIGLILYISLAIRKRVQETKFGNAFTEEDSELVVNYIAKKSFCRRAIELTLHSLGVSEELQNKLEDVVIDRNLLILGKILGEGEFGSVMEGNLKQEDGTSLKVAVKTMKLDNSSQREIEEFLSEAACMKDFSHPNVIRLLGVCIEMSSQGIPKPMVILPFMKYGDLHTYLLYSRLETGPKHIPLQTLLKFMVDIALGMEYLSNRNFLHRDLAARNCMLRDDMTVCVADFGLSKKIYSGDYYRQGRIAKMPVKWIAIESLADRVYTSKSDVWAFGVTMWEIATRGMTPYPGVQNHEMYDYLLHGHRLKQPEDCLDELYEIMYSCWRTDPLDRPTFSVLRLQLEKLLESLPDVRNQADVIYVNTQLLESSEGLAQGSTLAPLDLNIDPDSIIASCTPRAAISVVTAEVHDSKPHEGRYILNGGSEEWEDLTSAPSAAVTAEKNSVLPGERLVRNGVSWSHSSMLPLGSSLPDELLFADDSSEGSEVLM

[7] = target: T1, Tyrosine-protein kinase Mer (Homo sapiens); details: at 1 µM
[8] = target: Hepatocyte growth factor receptor (Homo sapiens) (UniProt P08581); details: at 0.1 µM
[9] = target: Hepatocyte growth factor receptor (Homo sapiens) (UniProt P08581); details: at 1 µM
[10] = target: T2, Muscle, skeletal receptor tyrosine-protein kinase (Homo sapiens) (UniProt O15146); details: at 0.1 µM;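 further: values are mean inhibition of MuSK from the GSK PKIS kinase screening panel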
T2 sequence (whole entry): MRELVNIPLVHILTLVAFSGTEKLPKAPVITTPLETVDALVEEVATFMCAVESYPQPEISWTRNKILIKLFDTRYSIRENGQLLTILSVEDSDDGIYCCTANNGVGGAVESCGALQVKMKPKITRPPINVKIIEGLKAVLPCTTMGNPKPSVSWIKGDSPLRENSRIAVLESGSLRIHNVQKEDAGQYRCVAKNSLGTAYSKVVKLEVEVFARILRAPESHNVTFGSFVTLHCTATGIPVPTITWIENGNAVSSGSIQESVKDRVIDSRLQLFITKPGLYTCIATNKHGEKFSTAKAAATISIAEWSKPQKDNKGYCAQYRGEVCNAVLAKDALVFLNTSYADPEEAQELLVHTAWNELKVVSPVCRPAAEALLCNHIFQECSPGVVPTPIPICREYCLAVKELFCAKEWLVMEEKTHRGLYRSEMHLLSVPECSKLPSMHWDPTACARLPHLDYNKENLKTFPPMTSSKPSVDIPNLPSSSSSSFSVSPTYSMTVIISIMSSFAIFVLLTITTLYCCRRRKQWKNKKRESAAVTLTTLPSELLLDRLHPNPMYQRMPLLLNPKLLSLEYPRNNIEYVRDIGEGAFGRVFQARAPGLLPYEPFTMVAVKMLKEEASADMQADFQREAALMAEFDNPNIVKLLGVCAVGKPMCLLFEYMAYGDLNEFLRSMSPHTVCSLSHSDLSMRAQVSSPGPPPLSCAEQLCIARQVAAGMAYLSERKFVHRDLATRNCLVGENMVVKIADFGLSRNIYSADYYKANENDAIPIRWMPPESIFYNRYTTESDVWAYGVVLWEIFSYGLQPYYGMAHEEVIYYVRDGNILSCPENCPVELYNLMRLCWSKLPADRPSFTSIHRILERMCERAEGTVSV

Chain of Tyrosine-protein kinase Lyn (Homo sapiens) (P07948 2-512 limits assumed): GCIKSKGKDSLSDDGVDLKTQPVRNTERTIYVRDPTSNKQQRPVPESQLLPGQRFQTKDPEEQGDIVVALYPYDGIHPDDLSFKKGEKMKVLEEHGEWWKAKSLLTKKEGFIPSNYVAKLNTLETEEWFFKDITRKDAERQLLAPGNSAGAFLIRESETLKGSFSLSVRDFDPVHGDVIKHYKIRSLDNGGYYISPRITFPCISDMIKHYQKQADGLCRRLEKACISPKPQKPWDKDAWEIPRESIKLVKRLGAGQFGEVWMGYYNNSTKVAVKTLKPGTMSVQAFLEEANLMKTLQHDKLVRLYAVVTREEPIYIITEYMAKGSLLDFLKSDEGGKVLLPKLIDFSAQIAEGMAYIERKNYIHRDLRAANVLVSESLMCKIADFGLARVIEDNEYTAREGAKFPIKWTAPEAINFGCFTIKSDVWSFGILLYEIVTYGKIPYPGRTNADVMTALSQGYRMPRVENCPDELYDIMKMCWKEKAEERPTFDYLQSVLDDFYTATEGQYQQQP
Chain of Hepatocyte growth factor receptor (Homo sapiens) (P08581 whole entry): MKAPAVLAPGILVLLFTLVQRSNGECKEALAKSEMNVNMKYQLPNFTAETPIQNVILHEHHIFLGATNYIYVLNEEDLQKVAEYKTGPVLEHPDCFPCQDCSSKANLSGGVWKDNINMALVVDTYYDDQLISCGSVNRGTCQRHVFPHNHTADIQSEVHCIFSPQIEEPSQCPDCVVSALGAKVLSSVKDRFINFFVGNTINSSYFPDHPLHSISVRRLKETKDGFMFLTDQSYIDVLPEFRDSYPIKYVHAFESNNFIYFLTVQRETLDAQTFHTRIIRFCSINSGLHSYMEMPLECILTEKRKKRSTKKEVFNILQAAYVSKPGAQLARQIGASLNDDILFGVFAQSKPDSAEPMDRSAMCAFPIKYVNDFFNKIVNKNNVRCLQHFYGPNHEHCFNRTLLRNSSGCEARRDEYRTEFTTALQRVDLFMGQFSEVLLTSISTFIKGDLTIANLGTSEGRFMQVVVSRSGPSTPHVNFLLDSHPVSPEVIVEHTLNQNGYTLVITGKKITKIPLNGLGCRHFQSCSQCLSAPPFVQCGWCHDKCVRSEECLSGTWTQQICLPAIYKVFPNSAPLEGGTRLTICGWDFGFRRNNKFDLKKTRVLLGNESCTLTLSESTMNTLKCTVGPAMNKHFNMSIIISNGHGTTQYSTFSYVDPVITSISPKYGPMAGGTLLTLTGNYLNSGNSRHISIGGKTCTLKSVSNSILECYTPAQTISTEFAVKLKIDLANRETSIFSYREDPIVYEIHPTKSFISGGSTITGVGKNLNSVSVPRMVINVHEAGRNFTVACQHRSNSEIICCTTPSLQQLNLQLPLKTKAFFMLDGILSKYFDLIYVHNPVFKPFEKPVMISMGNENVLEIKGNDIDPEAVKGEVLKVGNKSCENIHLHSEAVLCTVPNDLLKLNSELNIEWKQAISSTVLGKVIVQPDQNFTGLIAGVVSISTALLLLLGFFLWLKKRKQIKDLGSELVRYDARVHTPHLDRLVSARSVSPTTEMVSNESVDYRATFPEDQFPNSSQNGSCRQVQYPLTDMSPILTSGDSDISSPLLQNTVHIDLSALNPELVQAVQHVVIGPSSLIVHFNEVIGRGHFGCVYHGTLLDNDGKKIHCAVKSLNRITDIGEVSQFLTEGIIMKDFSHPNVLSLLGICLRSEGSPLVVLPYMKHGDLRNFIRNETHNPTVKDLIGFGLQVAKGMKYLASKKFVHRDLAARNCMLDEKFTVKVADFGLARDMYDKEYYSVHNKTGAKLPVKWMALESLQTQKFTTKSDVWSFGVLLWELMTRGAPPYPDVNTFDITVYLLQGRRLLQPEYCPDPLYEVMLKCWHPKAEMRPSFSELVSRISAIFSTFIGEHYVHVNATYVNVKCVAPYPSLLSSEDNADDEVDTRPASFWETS
Chain of Leukocyte tyrosine kinase receptor (Homo sapiens) (P29376 whole entry): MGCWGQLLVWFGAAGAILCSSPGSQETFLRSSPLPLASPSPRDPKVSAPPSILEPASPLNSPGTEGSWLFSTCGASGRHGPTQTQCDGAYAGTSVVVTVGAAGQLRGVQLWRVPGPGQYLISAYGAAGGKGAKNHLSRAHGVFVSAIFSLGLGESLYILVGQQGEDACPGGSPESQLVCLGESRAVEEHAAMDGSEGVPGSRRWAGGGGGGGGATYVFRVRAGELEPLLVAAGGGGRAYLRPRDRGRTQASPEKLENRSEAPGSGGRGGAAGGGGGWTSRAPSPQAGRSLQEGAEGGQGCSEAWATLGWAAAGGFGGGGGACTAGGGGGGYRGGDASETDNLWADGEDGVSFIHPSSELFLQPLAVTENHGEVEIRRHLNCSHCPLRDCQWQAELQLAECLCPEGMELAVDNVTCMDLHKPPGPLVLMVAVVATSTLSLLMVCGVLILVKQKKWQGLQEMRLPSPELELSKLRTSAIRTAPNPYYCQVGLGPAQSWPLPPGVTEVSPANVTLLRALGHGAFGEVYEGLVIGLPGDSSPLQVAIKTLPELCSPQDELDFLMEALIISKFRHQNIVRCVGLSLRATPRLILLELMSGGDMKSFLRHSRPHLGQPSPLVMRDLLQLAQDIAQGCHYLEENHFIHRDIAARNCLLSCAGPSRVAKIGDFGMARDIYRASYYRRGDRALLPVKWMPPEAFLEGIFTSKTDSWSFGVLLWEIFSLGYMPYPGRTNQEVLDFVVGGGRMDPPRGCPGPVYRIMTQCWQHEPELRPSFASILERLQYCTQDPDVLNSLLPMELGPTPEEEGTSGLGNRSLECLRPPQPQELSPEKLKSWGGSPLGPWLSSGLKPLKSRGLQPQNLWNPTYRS

Compound | inhibition [1] | inhibition [2] | inhibition [3] | inhibition [4] | inhibition [5] | inhibition [6] | inhibition [7] | inhibition [8] | inhibition [9] | inhibition [10]
COc1cccc(-n2ncc3c(N/N=C/c4ccc(C(=O)NCCN(C)C)cc4)ncnc32)c1 | 4.37% | 56.9% | 88.1% | 51% | 86.3% | 16.8% | 59.3% | 12.9% | 55.7% | 40.4%
NS(=O)(=O)c1ccc(N/N=C2\C(=O)Nc3ccc(C(=O)NCc4ccncc4)cc32)cc1 | 2.51% | 5.87% | 17.7% | 3.02% | 14.7% | 1.29% | 1.37% | 5.14% | 13% | 9.84%
c1cnn2ncc(-c3ccnc(NCCCN4CCOCC4)n3)c2c1 | 2.33% | 5.49% | 3.64% | 2.77% | 0.53% | 3.19% | -0.16% | -0.1% | 0.15% | 2.04%
O=C(O[C@H]1CN[C@H](C#Cc2cc3ncnc(Nc4ccc(OCc5cccc(F)c5)c(Cl)c4)c3s2)C1)N1CCOCC1 | 5.96% | 5.44% | 6.48% | 2.24% | 4.85% | 2.6% | 5.1% | 4.9% | 7.49% | 1.77%
CCOc1ccc2c(-c3ccnc(Nc4cc(OC)cc(C(F)(F)F)c4)n3)cnn2n1 | 1.37% | 2.55% | 5.91% | 0.62% | 4.08% | 1.11% | 4.18% | 4.49% | 5.18% | 0.02%
COc1ccc(Nc2ncc(-c3ccccc3)o2)cc1OC | 2.24% | 7.52% | 37.3% | 5.1% | 32.9% | -0.52% | 5.18% | 2.78% | 1.69% | 2.37%
O=C(O[C@H]1CN[C@H](C#Cc2cc3ncnc(Nc4ccc5c(ccn5Cc5cc(F)ccc5F)c4)c3s2)C1)N1CCOCC1 | 4.15% | 4.33% | 6.23% | 2.03% | 1.87% | 1.34% | 3.33% | 7.21% | 10.8% | 2.87%
Cc1cc(O)cc(C)c1/C=C/c1cncc(C(=O)OC(C)(C)C)c1 | 2.98% | 13.7% | 57.2% | 13.6% | 53.4% | 1.26% | 2.87% | 4.92% | 5.5% | 3.21%
COc1ccc(-c2nn3ncccc3c2-c2ccnc(Nc3ccc(F)c(F)c3)n2)cc1 | 5.06% | 6.17% | 21.3% | 3.08% | 17.7% | 1.6% | 7.43% | 1.87% | 8.73% | 3.13%
Nc1nccc(-c2c(-c3ccc(F)cc3)ncn2C2CCNCC2)n1 | -1.33% and 1.18% | -0.63% and 1.67% | 9.44% and 9.35% | -1.82% and 1.01% | 7.55% and 6.33% | 0.83% and 0.35% | 2.87% and 1.44% | -2.37% and 2.87% | -2.98% and 4.72% | -3.15% and 1.87%
CC(C)c1ccc(-c2cc(-c3c[nH]nc3-c3ccccn3)ccn2)cc1 | 2.43% | 1.49% | 1.48% | 0.81% | 1.31% | -0.12% | 3.22% | -1.81% | 3.3% | 5.54%
COc1cc(N2CCN(C(C)C)CC2)ccc1Nc1nc(Nc2cccc(F)c2C(=O)O)c2cc[nH]c2n1 | 91.8% | 4.91% | 8.65% | 3.03% | 6.2% | 1.01% | 4.62% | 9.65% | 1.52% | 4.22%
Fc1ccc(Nc2nccc(-c3c(-c4ccc(C(F)(F)F)cc4)nn4ncccc34)n2)cc1F | 3.06% | 2.77% | 2.13% | 1.22% | 0.38% | 3.18% | 2.81% | 4.74% | 4.74% | 2.34%
CS(=O)(=O)CCNCc1ccc(-c2ccc3ncnc(Nc4ccc(OCc5cccc(C(F)(F)F)c5)cc4)c3c2)o1 | 4.64% | 4.67% | 5.36% | -0.37% | 2.74% | 1.26% | 7.4% | 2.15% | 4.91% | 2.66%
COc1cccc(Nc2nccc(-c3cnn4ncccc34)n2)c1 | 18.2% | 5.3% | 16.9% | 3.27% | 11.3% | 1.29% | 12.1% | 3.9% | 12.1% | 2.83%
